Where “and” joins values, the source holds several entries; their conditions need not be identical. Equal entries are not always repeated. The campaign covered roughly 5,500 compounds. About 2,000 (36%) were called active. Not shown: some 18% with an inconclusive outcome. Cut-off read from the data, not from the text of the source: active = normalized growth mostly below about 0.91 (no sharp cut-off); inconclusive = no clear call, values can overlap the other calls; inactive = mostly above about 0.92. The list shows a part of the results.
Assay: chemical genetic growth profiling, strain panel (AID 1159580);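 note: tested at 20 µM; growth read once vehicle control cultures reached saturation at 30 °C; 1 = growth at the plate median or of vehicle wells; lower values mean less growth of the strain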
Conditions: S. cerevisiae deletion strains, growth OD

Measured: normalized growth

COc1ccc(Cc2nccc3cc(OC)c(OC)cc23)cc1OC
inactive: locus YAL021C, strain ccr4, hits give low values 1.04 | locus YAL026C, strain drs2, hits give low values 1 | locus YAL030W, strain snc1, hits give low values 1 | locus YAL040C, strain CLN3, hits give low values 0.983 | locus YBL061C, strain skt5, hits give low values 1 | locus YBR009C, strain hhf1, hits give low values 0.995 | locus YBR021W, strain FUR4, hits give low values 1.01 | locus YBR023C, strain chs3, hits give low values 1.01 | locus YBR171W, strain sec66, hits give low values 1.01 | locus YBR229C, strain ROT2, hits give low values 1.01 | locus YBR231C, strain swc5, hits give low values 0.998 | locus YBR279W, strain paf1, hits give low values 1.01 | locus YCL011C, strain gbp2, hits give low values 1.01 | locus YCL016C, strain dcc1, hits give low values 1.01 | locus YCL029C, strain bik1, hits give low values 0.992 | locus YCL061C, strain MRC1 (second series), hits give low values 1 | locus YCL061C, strain MRC1, hits give low values 1 | locus YCL069W, strain vba3, hits give low values 1 | locus YCR088W, strain abp1, hits give low values 1.01 | locus YDL005C, strain med2, hits give low values 0.994 | locus YDL035C, strain GPR1, hits give low values 1.01 | locus YDL040C, strain nat1, hits give low values 0.998 | locus YDL074C, strain BRE1, hits give low values 1.02 | locus YDL101C, strain DUN1, hits give low values 1.01 | locus YDL134C, strain PPH21, hits give low values 1.01 | locus YDL185W, strain tfp1, hits give low values 0.992 | locus YDL192W, strain arf1, hits give low values 0.989 | locus YDR001C, strain nth1, hits give low values 0.999 | locus YDR069C, strain doa4, hits give low values 0.989 | locus YDR101C, strain arx1, hits give low values 0.996 | locus YDR137W, strain rgp1, hits give low values 1.03 | locus YDR150W, strain NUM1, hits give low values 1.02 | locus YDR159W, strain sac3, hits give low values 0.962 | locus YDR162C, strain NBP2, hits give low values 1 | locus YDR195W, strain ref2 0.981 | locus YDR297W, strain sur2, hits give low values 1 | locus YDR318W, strain mcm21, hits give low values 0.976 | locus YDR334W, strain swr1, hits give low values 1.01 | locus YDR335W, strain msn5, hits give low values 0.999 | locus YDR363W, strain ESC2, hits give low values 0.988 | locus YDR388W, hits give low values 0.993 | locus YDR392W, strain spt3, hits give low values 0.921 | locus YDR502C, strain sam2, hits give low values 0.986 | locus YEL003W, strain gim4, hits give low values 0.996 | locus YEL037C, strain rad23, hits give low values 1 | locus YEL061C, strain CIN8 (second series), hits give low values 1 | locus YEL061C, strain CIN8, hits give low values 1.01 | locus YER002W, strain NOP16, hits give low values 0.994 | locus YER015W, strain faa2, hits give low values 1 | locus YER016W, strain bim1, hits give low values 0.996 | locus YER110C, hits give low values 0.988 | locus YER111C, strain swi4, hits give low values 1.01 | locus YER155C, strain BEM2 (second series), hits give low values 0.987 | locus YER155C, strain BEM2, hits give low values 1.01 | locus YER167W, strain BCK2, hits give low values 1.01 | locus YFR010W, strain ubp6, hits give low values 0.998 | locus YGL078C, strain dbp3, hits give low values 0.99 | locus YGL086W, strain mad1, hits give low values 0.994 | locus YGL167C, strain pmr1, hits give low values 0.998 | locus YGL173C, strain kem1, hits give low values 0.999 | locus YGL227W, strain vid30, hits give low values 1 | locus YGL240W, strain doc1, hits give low values 0.967 | locus YGL248W, strain PDE1, hits give low values 1.01 | locus YGL253W, strain hxk2, hits give low values 1.01 | locus YGR078C, strain PAC10, hits give low values 0.975 | locus YGR135W, strain pre9, hits give low values 0.977 | locus YGR229C, strain SMI1, hits give low values 0.995 and 0.994 | locus YGR252W, strain gcn5, hits give low values 0.949 | locus YHR013C, strain ard1, hits give low values 1.07 | locus YHR027C, strain rpn1, hits give low values 0.998 | locus YHR030C, strain SLT2, hits give low values 1.02 and 0.98 | locus YHR079C, strain IRE1 (second series), hits give low values 0.985 | locus YHR079C, strain IRE1, hits give low values 0.972 | locus YHR094C, strain hxt1, hits give low values 0.992 | locus YHR129C, strain ARP1, hits give low values 1.02 | locus YHR142W, strain chs7, hits give low values 0.998 | locus YHR200W, strain rpn10, hits give low values 0.99 | locus YIL066C, strain RNR3, hits give low values 1.01 | locus YIL073C, strain SPO22, hits give low values 0.957 | locus YIL125W, strain kgd1, hits give low values 0.991 | locus YIR030C, strain dcg1, hits give low values 0.983 | locus YJL092W, strain hpr5, hits give low values 1 | locus YJL095W, strain BCK1 (second series), hits give low values 1 | locus YJL095W, strain BCK1, hits give low values 1.03 and 0.985 | locus YJL115W, strain asf1, hits give low values 1 | locus YJL129C, strain trk1, hits give low values 0.985 | locus YJL134W, strain LCB3, hits give low values 1.01 | locus YJL154C, strain vps35, hits give low values 1 | locus YJL164C, strain tpk1, hits give low values 0.996 | locus YJL166W, strain qcr8, hits give low values 1.01 | locus YJL168C, strain set2, hits give low values 0.995 | locus YJL187C, strain SWE1 (second series), hits give low values 1.01 | locus YJL187C, strain SWE1, hits give low values 0.996 | locus YJR043C, strain POL32, hits give low values 1.01

Reference: PubChem BioAssay AID1159580 (chemical genetic matrix, 2015)
